LmPK inhibitor – blocks Leishmania mexicana pyruvate kinase activity; Q27686; purified LmPK, Kinase-Glo ATP luminescence, 1 h; Potency, µM (highest dose often 57.5 µM), for the others: at the highest dose activity change, negative = inhibition, most hits filed as inhibitors; 0.37% of 290,000 active; AID 1721; also: % is scaled to controls: 0 for no effect and ±100 for the full control effect
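0.1 nM LmPK, 0.5 mM PEP, 0.1 mM ADP; 50 mM imidazole pH 7.2, 7 mM MgCl2, 50 mM KCl; 1 h RT. Kinase-Glo luminescence readout, normalized to no-enzyme (full inhibition) and uninhibited wells.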
Giardia FBPA inh-1 – blocks Giardia fructose-bisphosphate aldolase activity; A8B2U2; purified Giardia FBPA; Potency, µM (titrated, usually from 59.6 µM), for the others: at the top dose activity, negative = inhibition, actives largely listed as inhibitors; 0.71% of 290,000 active; also: % is scaled to controls: 0 for no effect and ±100 for the full control effect; nearly all actives have a fitted effect of over 55% in size
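40 nM FBPA preincubated 10 min at RT with compound (up to 57.5 uM final), then substrate plus GAPDH/TPI/NAD/arsenate coupling and diaphorase/resazurin added. Fluorescence read after 20 min at RT, 525/598 nm.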
SARS PLP yeast – blocks SARS-CoV papain-like protease in a yeast assay. 0.19% of 330,000 active. Potency, µM (highest dose often 32.9 µM), for the others: at the highest dose activity, positive = growth rescue, most hits filed as activators. S. cerevisiae expressing SARS-CoV PLpro, growth rescue. AID 485353; calls by dose curve; also: 0% is about no effect; nearly all actives have a fitted effect of over 55% in size
RE007 growth inh – less growth of the S. pombe RE007 Vpr strain; S. pombe RE007 Vpr strain, BacTiter-Glo ATP luminescence, 24 h; Potency, µM (highest dose often 92.2 µM), for inactives: top-dose activity change, negative = less growth, usual class: inhibitors; 0.21% of 360,000 active; active = well fitted falling curve with a large enough effect; inconclusive = small, poorly fitted or top-dose-only effect; inactive = no such curve, though single readings can be large or run the other way; also: % is scaled to controls: 0 for no effect and ±100 for the full control effect; nearly all actives have a fitted effect of over 50% in size
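Fission yeast strain RE007, carrying one chromosomally integrated HIV-1 vpr copy, was seeded at OD 0.01 in PMG+AL medium with 23 nL pinned compound. After 24 h at 30 °C and 99% humidity, viability was read by BacTiter-Glo luminescence.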
TbPYK inhibitor – blocks Trypanosoma brucei pyruvate kinase | Q57TT1 | TbPYK enzyme, Kinase-Glo Plus ATP luminescence, 45 min | Potency, µM (titrated, usually from 76.8 µM), inactives show at the top dose activity, negative = inhibition, most hits filed as inhibitors | 0.12% of 410,000 active | AID 624173; also: % is scaled to controls: 0 for no effect and ±100 for the full control effect; nearly all actives have a fitted effect of over 50% in size
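Quantitative HTS: titrated library compounds versus trypanosomal pyruvate kinase in TEA buffer (pH 7.2) containing KCl, MgCl2, BSA and Tween-20. Reactions were initiated with ADP, 130 uM final. Kinase-Glo Plus luminescence was read after 45 min at RT.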
Giardia growth – inhibitors of Giardia lamblia growth; Potency, µM (series often up to 57.5 µM), for inactives: at the highest dose activity change, negative = inhibition, most hits filed as inhibitors; Giardia lamblia trophozoite growth inhibition; 5% of 1,500 active; AID 2785; shares compounds with Giardia FBPA inh-1;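 also: trophozoites exposed to compound for 48 h at 37 °C; % is scaled to controls: 0 for no effect and ±100 for the full control effect; nearly all actives have a fitted effect of over 70% in size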
Mammalian tox – toxic to mammalian cells in Giardia aldolase counter-screen | shares compounds with Giardia FBPA inh-1 | mammalian cell viability counter-screen, qHTS | Potency, µM (doses to about 57.5 µM), for the others: top-dose viability change, negative = toxicity, actives largely listed as inhibitors | 4% of 1,500 active;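 also: Chinese hamster ovary cells used as mammalian cytotoxicity surrogate; viability measured as cellular ATP by luminescence; compound exposure lasted 48 h before reading; % is scaled to controls: 0 for no effect and ±100 for the full control effect; nearly all actives have a fitted effect of over 60% in size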
Giardia FBPA inh-2 – confirmation of Giardia fructose-bisphosphate aldolase inhibitors | shares compounds with Giardia FBPA inh-1 | purified Giardia aldolase enzyme activity, qHTS | Potency, µM (highest dose often 57.5 µM), inactives show top-dose activity change, negative = inhibition, hits mostly inhibitors | 5% of 1,500 active | AID 2787; also: % is scaled to controls: 0 for no effect and ±100 for the full control effect; nearly all actives have a fitted effect of over 45% in size
Rabbit aldolase – rabbit FBP aldolase inhibition by Giardia aldolase hits; shares compounds with Giardia FBPA inh-1; Rabbit muscle FBPA enzyme inhibition, selectivity counter-screen; Potency, µM (titrated, usually from 57.5 µM), for inactives: at the top dose activity, negative = inhibition, most hits filed as inhibitors; 4% of 1,500 active; also: % is scaled to controls: 0 for no effect and ±100 for the full control effect; nearly all actives have a fitted effect of over 60% in size
Target sequence (P00883 whole entry, looked up): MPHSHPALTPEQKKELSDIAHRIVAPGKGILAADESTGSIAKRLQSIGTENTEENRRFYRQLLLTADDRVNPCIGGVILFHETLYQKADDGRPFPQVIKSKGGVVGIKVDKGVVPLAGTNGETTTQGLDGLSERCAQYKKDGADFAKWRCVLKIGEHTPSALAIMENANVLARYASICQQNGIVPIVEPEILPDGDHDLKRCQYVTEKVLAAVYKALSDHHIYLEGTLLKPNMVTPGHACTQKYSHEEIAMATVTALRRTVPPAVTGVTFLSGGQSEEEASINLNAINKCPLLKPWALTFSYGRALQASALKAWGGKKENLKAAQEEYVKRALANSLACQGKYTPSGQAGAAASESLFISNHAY
GAPDH counter – GAPDH inhibition flagged for Giardia aldolase hits. AID 2795. Potency, µM (doses to about 57.5 µM), for the others: at the highest dose activity change, negative = inhibition, hits mostly inhibitors. 6% of 1,500 active. shares compounds with Giardia FBPA inh-1. GAPDH coupling enzyme counterscreen, biochemical, qHTS; also: % is scaled to controls: 0 for no effect and ±100 for the full control effect; nearly all actives have a fitted effect of over 55% in size
Active calls of the source: *; u = inconclusive; x = no result shown; [ ] = dose if it differs, or a comment. Shown are actives, neighbours in structure and some others; about 1.1% of the full set was active somewhere. Unless noted, calls follow the shape of the dose curve; as a rule, active = well fitted curve in the direction sought with a large enough effect; inconclusive = small, poorly fitted or top-dose-only effect, or another doubt; inactive = no such curve, though single readings can be large; an effect the other way counts as inactive or inconclusive. Potency is read from the fitted curve at half-maximal effect.

SMILES | LmPK inhibitor | Giardia FBPA inh-1 | SARS PLP yeast | RE007 growth inh | TbPYK inhibitor | Giardia growth | Mammalian tox | Giardia FBPA inh-2 | Rabbit aldolase | GAPDH counter
Cc1ccc(Nc2cc(C)nn2-c2nc(C)cc(=O)[nH]2)cc1 | 3% | -28% | -28% | u | -2% | u | 2.9µM* | -4% | -14% | -26%
Cc1ccc(C)c(NC(=O)c2ccc3c(O)c(S(=O)(=O)c4ccc(Cl)cc4)c(=O)[nH]c3c2)c1 | x | x | x | x | 0% | x | x | x | x | x
Fc1ccc(NC2=NCCCCC2)cc1 | 1% | 9% | -1% | -6% | -4% | x | x | x | x | x
NS(=O)(=O)c1ccc(NC(=S)N2CCC(O)CC2)cc1 | 0% | 16µM* | 0% | 2% | -11% | u | 17% | 4% | 13% | 4%
COc1ccccc1CN1CCN(Cc2ccco2)CC1 | -3% | 16µM* | -1% | -7% | -1% | -6%[10.4 µM] | 0% | 4% | 3% | 8%
O=C(O)CCn1cc(C=C2C(=O)NC(=S)NC2=O)c(-c2ccccc2)n1 | -2% | -24% | 1% | 6% | u | x | x | x | x | x
COc1cc(CN2CCN(Cc3ccco3)CC2)cc(OC)c1 | 2% | 14µM* | 0% | 2% | 23% | u | -8% | 4% | 8% | 0%
Cc1nnc(SCC2=C(C(=O)O)N3C(=O)C(NC(=O)Cn4ncc(Cl)c4C)C3SC2)s1 (stereo unspecified) | 37% | 20µM* | -4% | -6% | -13% | -21% | -4% | -8% | -5% | 0%
CCCc1cc(=O)n2[nH]c(NC(=O)c3ccco3)nc2n1 | -1% | 16µM* | -4% | 17% | -7% | u | 13% | -8% | -4% | -5%
CCOC(=O)c1sc2nc(CSc3ccccc3)nc(N3CCCN(C)CC3)c2c1C | -4% | 20µM* | 1% | -3% | -18% | -18% | -17% | 4% | -1% | 6%
O=[N+]([O-])c1cc(F)c2cccnc2c1O | 2% | 20µM* | -4% | u | -13% | u | -19% | u | u | 32µM*
CC(C)c1ccc(Nc2c(-c3ccc(N(C)C)cc3)nc3cnccn23)cc1 | x | x | x | x | -2% | x | x | x | x | x
CC1=C(C2=C(C)C(C(C)C)C3=C(C(=O)C(O)C3O)C2O)C(O)C2=C(C(O)C(O)C2=O)C1C(C)C (stereo unspecified) | x | -24% | x | x | x | x | x | x | x | x
Cc1[nH]c2ccc(-c3n[nH]c(=S)n3Cc3ccccc3)cc2c1C | -26% | 8% | 2% | -4% | u | x | x | x | x | x
CCCc1nc2ccccc2c(NC(=O)CN(CC)CC)c1CC | -7% | 16µM* | -1% | -9% | -5% | 7%[10.4 µM] | 9% | -2% | 8% | 11%
CC(=O)Nc1nonc1-c1nnc(SCC(=O)Nc2ccc(C)c(Cl)c2)n1C | x | x | x | x | 14% | x | x | x | x | x
Nc1nc(=S)c2ncn([C@@H]3O[C@H](CO)[C@@H](O)[C@H]3O)c2[nH]1 | x | x | x | -7%[18.4 µM] | -9% | x | x | x | x | x
Cc1cc(C)n(CC(=O)O)c(=O)c1[N+](=O)[O-] | 0% | 7.9µM* | 0% | 18% | -11% | -25% | 19% | -9% | -4% | 5%
